# Results from PubChem BioAssay (NCATS).
# Records with an inconclusive call do not appear. A call without a number means that no potency is given here. Values without a mark were called inactive. Activity calls are given as the source filed them. Unless noted, calls follow the shape of the full dose curve.
# Experiments:
# [1] = qHTS for Inhibitors of the Functional Ribonucleoprotein Complex (vRNP) of Lassa (LASV) Arenavirus: LASV Primary Screen - GLuc reporter signal (AID 1347082; calls by dose curve; tested in HEK293 reporter line; also: nearly all actives have a fitted effect of over 60% in size); conditions: LASV minigenome vRNP, Gaussia luciferase reporter; series mostly up to 57.5 µM
# [2] = qHTS for Inhibitors of the Functional Ribonucleoprotein Complex (vRNP) of Lassa (LASV) Arenavirus: Viability assay - alamar blue signal for LASV Primary Screen (AID 1347083; calls by dose curve; tested in HEK293 reporter line; also: nearly all actives have a fitted effect of over 80% in size); conditions: cell viability, alamar blue fluorescence (LASV minigenome counter-screen); series mostly up to 57.5 µM
# [3] = qHTS for Inhibitors of the Functional Ribonucleoprotein Complex (vRNP) of Lymphocytic Choriomeningitis Arenaviruses (LCMV): Viability assay - alamar blue signal for LCMV Primary Screen (AID 1347085; calls by dose curve; tested in HEK293 reporter line; also: nearly all actives have a fitted effect of over 80% in size); conditions: alamar blue viability counter-screen, LCMV vRNP screen cells; series mostly up to 57.5 µM
# [4] = molecular target: Nucleoprotein (Lymphocytic choriomeningitis virus (strain Armstrong)) (UniProt P09992); test: qHTS for Inhibitors of the Functional Ribonucleoprotein Complex (vRNP) of Lymphocytic Choriomeningitis Arenaviruses (LCMV): LCMV Primary Screen - GLuc reporter signal (AID 1347086); conditions: LCMV minigenome vRNP cell assay, Gaussia luciferase reporter; series mostly up to 57.5 µM; also: nearly all actives have a fitted effect of over 70% in size
# Chain of Nucleoprotein (Lymphocytic choriomeningitis virus (strain Armstrong)) (P09992 whole entry, looked up): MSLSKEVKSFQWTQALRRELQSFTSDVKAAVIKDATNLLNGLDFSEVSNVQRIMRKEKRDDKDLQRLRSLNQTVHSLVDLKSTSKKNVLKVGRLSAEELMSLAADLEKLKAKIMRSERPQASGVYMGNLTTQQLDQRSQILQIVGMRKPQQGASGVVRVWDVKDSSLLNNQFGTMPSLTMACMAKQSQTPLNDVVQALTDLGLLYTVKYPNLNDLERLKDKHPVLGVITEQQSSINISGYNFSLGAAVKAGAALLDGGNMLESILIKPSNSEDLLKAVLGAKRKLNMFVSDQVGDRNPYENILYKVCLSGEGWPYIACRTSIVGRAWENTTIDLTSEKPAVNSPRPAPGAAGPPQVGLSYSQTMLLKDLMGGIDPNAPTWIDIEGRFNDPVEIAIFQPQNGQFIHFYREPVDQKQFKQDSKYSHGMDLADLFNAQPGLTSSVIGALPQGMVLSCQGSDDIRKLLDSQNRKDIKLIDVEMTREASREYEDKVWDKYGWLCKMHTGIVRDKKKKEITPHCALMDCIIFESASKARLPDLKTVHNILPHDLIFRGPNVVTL
# Potency is read from the fitted curve at half-maximal effect.
Structure (SMILES),Potency [1],Potency [2],Potency [3],Potency [4]
COc1cc2nc(-c3cc(F)ccc3O)nc(N[C@@H]3CNC[C@@H]3C(C)(C)O)c2cc1OC,1370 nM (active),1090 nM (active),8630 nM (active),
COc1cccc2c1C(=O)c1c(O)c3c(c(O)c1C2=O)C[C@@](O)(C(=O)CO)C[C@H]3O[C@H]1C[C@H](N)[C@H](O)[C@H](C)O1,13700 nM (active),1090 nM (active),863 nM (active),
CCS(=O)(=O)Nc1ccc2[nH]c(O)c(C(=Nc3ccc(CN4CCCCC4)cc3)c3ccccc3)c2c1,9680 nM (active),2170 nM (active),968 nM (active),
COc1cc(OC)c2c(=O)cc(-c3ccccc3)oc2c1,inactive,inactive,inactive,
O=C(O)C[C@H](O)C[C@H](O)C=Cc1c(C2CC2)nc2ccccc2c1-c1ccc(F)cc1,inactive,24300 nM (active),,
COc1cc(C)c(C(=O)Oc2cc(C)c(C(=O)O)c(O)c2C)c(O)c1C(=O)O,inactive,inactive,inactive,inactive
CCCCCCCCCCCCCCCC(=O)OC(CO)CO,inactive,inactive,inactive,inactive
CC(C)(O)CC(=O)NCCn1ccc2ncnc(Nc3ccc(Oc4cccc(C(F)(F)F)c4)c(Cl)c3)c21,inactive,inactive,769 nM (active),
CCCCCC(=O)N[C@@H](c1ccccc1)[C@@H](O)C(=O)O[C@H]1C[C@@]2(O)[C@@H](OC(=O)c3ccccc3)C3[C@](C)(C(=O)[C@H](O)C(=C1C)C2(C)C)[C@@H](OC1OCC(O)C(O)C1O)C[C@H]1OC[C@@]31OC(C)=O (stereo partly drawn),inactive,inactive,,
C=CC(C)(C)c1c2occc2c(O)c2ccc(=O)oc12,inactive,inactive,,
CCC(=C(c1ccc(O)cc1)c1ccc(OCCNC)cc1)c1ccccc1,3430 nM (active),3430 nM (active),13700 nM (active),
O=C1NC(=O)C(=Cc2ccc3nccc(-c4ccncc4)c3c2)S1,432 nM (active),109 nM (active),273 nM (active),
CCS(=O)(=O)c1cccc(-c2cc(C(=O)NC3CCN(C)CC3)c(C)c3[nH]c4ncc(C)cc4c23)c1,12200 nM (active),6850 nM (active),6110 nM (active),
CCC(=C(CC)c1ccc(O)cc1)c1ccc(O)cc1,inactive,15.3 nM (active),13.7 nM (active),
Nc1ccn([C@@H]2O[C@H](CO)[C@H](O)C2(F)F)c(=O)n1,inactive,968 nM (active),968 nM (active),
O=c1c(-c2ccc(O)cc2)coc2c(C3OC(CO)C(O)C(O)C3O)c(O)ccc12 (stereo not drawn),inactive,inactive,,
O=c1ccc2cc3ccoc3cc2o1,inactive,inactive,inactive,inactive
CC(=O)OC1CCC2(C)C(COc3ccc4ccc(=O)oc4c3)C(C)(O)CCC2C1(C)C (stereo not drawn),inactive,inactive,inactive,
COc1cccc(-c2ccc(NC(=O)C3=C(C(=O)O)CCC3)c(F)c2)c1,inactive,inactive,inactive,
Cc1cc(Nc2ncc3c(n2)N(C)C(=O)N(c2cc(NC(=O)c4cccc(C(F)(F)F)c4)ccc2C)C3)n(C)n1,3850 nM (active),611 nM (active),1530 nM (active),
CCCCCCC[C@@H](C/C=C/CCC(=O)N(C)C/C(=C/Cl)C/C(=C\C(=O)N1C[C@H](O)CC1=O)OC)OC,inactive,inactive,inactive,
O=C1C=C(c2ccccc2)CO1,inactive,inactive,inactive,inactive

Structure (SMILES),Potency [1],Potency [2],Potency [3],Potency [4]
CC(=O)[C@]1(O)Cc2c(O)c3c(c(O)c2[C@@H](O[C@H]2C[C@H](N)[C@@H](O)[C@H](C)O2)C1)C(=O)c1ccccc1C3=O,10900 nM (active),769 nM (active),611 nM (active),
COc1cc(O)c2c(=O)c3c(OC)c(O)ccc3oc2c1,inactive,inactive,inactive,inactive
CCCCCOC(=O)Nc1nc(=O)n([C@@H]2O[C@H](C)[C@@H](O)C2O)cc1F (stereo partly drawn),inactive,inactive,,
CCCCCCC1CCC(=O)O1 (stereo not drawn),inactive,inactive,inactive,
O=C1NC(=O)C(=Cc2ccc3c(c2)OC(F)(F)O3)S1,inactive,inactive,,
COc1ccc(C2CC(=O)c3c(O)cc(O)cc3O2)c(CC=C(C)C)c1OC (stereo not drawn),inactive,inactive,inactive,inactive
CC[C@H]1OC(=O)[C@H](C)C(=O)[C@H](C)[C@@H](O[C@H]2O[C@H](C)C[C@H](N(C)C)[C@@H]2O)[C@](C)(OC)C[C@@H](C)C(=O)[C@H](C)[C@H]2N(CCCCn3cnc(-c4cccnc4)c3)C(=O)O[C@]12C,inactive,inactive,inactive,
NC1=N[C@H](O)[C@H]2C3O[C@]4(O)O[C@H](C(O)[C@@]2(N1)[C@@H]4O)C3(O)CO (stereo partly drawn),inactive,inactive,inactive,inactive
C=C[C@@H]1CN2CC[C@@H]1C[C@H]2[C@H](O)c1ccnc2ccc(OC)cc12,inactive,inactive,inactive,inactive
COc1cc(C2C(c3ccccc3)C(c3cc(OC)cc(=O)o3)C2c2ccccc2)oc(=O)c1 (stereo not drawn),inactive,inactive,inactive,inactive
COc1c(O)cc2c(=O)oc3c(OC)c(O)cc4c(=O)oc1c2c34,inactive,inactive,inactive,inactive
CCC12CCCN3CCC4(C(=C(C(=O)OC)C1)Nc1ccccc14)C32 (stereo not drawn),inactive,inactive,inactive,
COc1ccc2c(=O)cc(-c3ccccc3)n(C)c2c1,inactive,inactive,inactive,inactive
O=C(C=Cc1ccc(O)cc1)c1ccc(O)cc1O,inactive,inactive,inactive,
COC(=O)C1C2CC3c4[nH]c5cc(OC)ccc5c4CCN3CC2CC(O)C1OC (stereo not drawn),inactive,inactive,,
C=C1C(=O)OC2C=C(CO)CCC=C(CO)CC(OC(=O)C(C)C)C12 (stereo not drawn),inactive,inactive,inactive,inactive
COc1cc2c(c(OC)c1OC)-c1c(cc3c(c1OC)OCO3)C1OC2[C@@H](C)[C@H]1C (stereo partly drawn),inactive,inactive,inactive,inactive
CC(C)(O)[C@H](O)Cc1cc2ccc(=O)oc2cc1O[C@@H]1O[C@H](CO)[C@@H](O)[C@H](O)[C@H]1O,inactive,inactive,inactive,inactive
CC(C)N1[N]C(=C2C=c3cc(O)ccc3=N2)c2c(N)ncnc21,2730 nM (active),685 nM (active),1090 nM (active),611 nM (active)
O=c1c2ccccc2nc2n1CCC2,inactive,inactive,inactive,inactive
O=C(c1ccccc1)N1CCCCC1,inactive,inactive,inactive,inactive
CC1CCC(C(C)(C)S)C(=O)C1 (stereo not drawn),inactive,inactive,inactive,inactive

Structure (SMILES),Potency [1],Potency [2],Potency [3],Potency [4]
CC(=O)OC[C@H]1O[C@@H](O[C@H]2C[C@]3(C)C(C[C@@H](O)C4C([C@]5(C)CC[C@@H](C(C)(C)O)O5)CC[C@]43C)[C@@]3(C)CC[C@H](O)C(C)(C)C23)[C@H](O[C@@H]2O[C@@H](C)[C@H](O)[C@@H](O)[C@H]2O)[C@@H](O)[C@@H]1O (stereo partly drawn),inactive,inactive,inactive,inactive
CC/C=C\CCOC(=O)C(C)C,inactive,inactive,inactive,inactive
Fc1ccc(C(c2ccc(F)cc2)N2CCN(CC=Cc3ccccc3)CC2)cc1,inactive,inactive,inactive,inactive
CC(C)=CCc1c(O)cc(O)c2c1OC(c1ccc(O)cc1)CC2=O (stereo not drawn),inactive,inactive,inactive,inactive
C/C=C(/C)C(=O)OC(C)(C)[C@@H]1Cc2c(ccc3ccc(=O)oc23)O1,inactive,inactive,inactive,inactive
Cc1cc(-c2nnc3n2CCCCC3)c(C)n1-c1ccccc1,inactive,inactive,inactive,inactive
COc1cc(=O)n(C)c2c(O)cccc12,inactive,inactive,inactive,inactive
O=C(/C=C/c1ccccc1)NCCc1cnc[nH]1,inactive,inactive,inactive,inactive
Nc1ncnc2c1ncn2[C@@H]1O[C@H](COP(=O)(O)OP(=O)(O)OC[C@H]2OC(O)[C@H](O)[C@@H]2O)[C@@H](O)[C@H]1O (stereo partly drawn),inactive,inactive,inactive,inactive
COc1c(Br)cc(Br)cc1C(=O)O,inactive,inactive,inactive,inactive
CCCCOC(=O)C(=O)OCCCC,inactive,inactive,inactive,inactive
O=C(O)c1ccccc1Cc1ccccc1,inactive,inactive,inactive,inactive
CC1(C)C2CC[C@]3(C)C(CC=C4[C@@H]5C[C@@](C)(CO)[C@@H]6C[C@@]5(CC[C@]43C)C(=O)O6)[C@@]2(C)CC[C@@H]1O (stereo partly drawn),inactive,inactive,inactive,inactive
CCC(C)SSC(C)CC (stereo not drawn),inactive,inactive,inactive,inactive
COc1cc2oc(=O)ccc2cc1[C@H](O)[C@@H](O)C(C)(C)O,inactive,inactive,inactive,inactive
NCCC(=O)O,inactive,inactive,inactive,inactive
CCC(=O)NC[C@H](Cc1ccc(OCCc2nc(-c3ccccc3)oc2C)cc1)NC(C)=CC(=O)c1ccc(C(F)(F)F)cc1,inactive,inactive,inactive,inactive
CCOC(=O)c1c(C)cc(O)cc1O,inactive,inactive,inactive,inactive
CC(C)(O)[C@@H]1CC(=O)[C@]2(C)[C@H](CC[C@@]3(C)[C@H](c4ccoc4)OC(=O)[C@H]4O[C@]432)[C@@]1(C)/C=C\C(=O)O,inactive,inactive,inactive,inactive
CN[C@H]1[C@@H](O[C@@H]2[C@H](O[C@@H]3[C@@H](O)[C@@H](O)[C@@H](N=C(N)N)[C@@H](O)[C@@H]3N=C(N)N)O[C@H](C)[C@@]2(O)C=O)O[C@@H](CO)[C@@H](O)[C@H]1O,inactive,inactive,inactive,inactive
